Potency data for 33 compounds are collected here from PubChem BioAssay (Tox21).

Records with an inconclusive call do not appear. Entries that show only a call come without a potency. The source made the active and inactive calls. Calls follow the shape of the full dose curve.

This assay is described as follows: p53 small molecule agonists, cell-based qHTS assay with human liver microsomes (AID 1963577).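 Also: p53 response element beta-lactamase reporter cells with liver microsomes plus NADPH.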 The gist of the method:
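16 h, 37 C exposure of p53RE-bla cells to compounds with human liver microsomes and NADPH (0.5 mg/mL final each); detection via LiveBLAzer mixture, 2 h dark at room temperature.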
A general note: qHTS replaces the single test concentration by a dilution series.

Regarding `O=C(CCCCC(=O)Nc1c(I)cc(I)c(C(=O)O)c1I)Nc1c(I)cc(I)c(C(=O)O)c1I`, the Potency result was “inactive”.

In the case of `O=C1c2ccccc2C(=O)N1CCl`, the Potency entry was “inactive”.

In the case of `Oc1ccc(Nc2ccccc2)cc1`, the Potency entry was “inactive”.

Consider `CCCCCCCCCCCCCCNCCO`, for which the Potency entry is “inactive”.

With `CCCCCCCCOc1ccc(C(=O)O)cc1`, the Potency entry was “inactive”.

Take `CC(C)OC(=O)C(C(=O)OC(C)C)=C1SC=CS1`: the Potency result was “inactive”.

On to `O=C(O)c1cc(Cl)cc(Cl)c1O`, for which the Potency result was “inactive”.

As to `CN1CCN(C2=Nc3cc(F)ccc3Cc3ccccc32)CC1`, the Potency entry was “inactive”.

As to `CC(C)C(=O)Nc1cccc(C(F)(F)F)c1`, the Potency entry was “inactive”.

Take `CC(CCc1ccccc1)NCC(O)c1ccc(O)c(C(N)=O)c1` (stereo not drawn): the Potency result was “inactive”.

`CC1=C(C(=O)OC(C)C)C(c2cccc([N+](=O)[O-])c2)C(C(=O)OC2CN(C(c3ccccc3)c3ccccc3)C2)=C(N)N1` (stereo not drawn): the Potency result was “inactive”.

With `NC(=O)C(=O)N/N=C/c1ccc([N+](=O)[O-])o1`, the Potency entry was “inactive”.

Take `C=CCCCCCCCCC=O`: the Potency result was “inactive”.

Take `Oc1c(Br)cc(Br)c2cccnc12`: the Potency entry is “inactive”.

For `NC1CCN(c2cccc(Cl)n2)CC1`, the Potency result was “inactive”.

With `CC(COc1ccccc1)NC(C)C(O)c1ccc(O)cc1` (stereo not drawn), the Potency result is “inactive”.

As for `CC(CN1CC(=O)NC(=O)C1)N1CC(=O)NC(=O)C1` (stereo not drawn), the Potency entry was “inactive”.

For `CC1=C2[C@H](/C=C(\C)C(=O)O)CC[C@@H](C)[C@H]2CC1`, the Potency result is “inactive”.

In the case of `COS(=O)(=O)C(F)(F)F`, the Potency result was “inactive”.

In the case of `O=C(O)c1ccncc1`, the Potency result was “inactive”.

On to `CC(=O)Nc1ccc(C)c(Cl)c1`, for which the Potency entry is “inactive”.

As for `Nc1ncnc2c1ncn2[C@@H]1O[C@H](CO)[C@@H](O)[C@H]1O`, the Potency entry was “inactive”.

As for `Cc1cccc2sc(N)nc12`, the Potency entry was “inactive”.

Turning to `COCCOC(=O)C1=C(C)NC(C)=C(C(=O)OC/C=C/c2ccccc2)C1c1cccc([N+](=O)[O-])c1` (stereo not drawn), the Potency result is “inactive”.

In the case of `O=c1c2ccccc2nnn1CCl`, the Potency result was “inactive”.

Take `COc1cc(C(=O)NS(=O)(=O)c2ccccc2C)ccc1Cc1cn(C)c2ccc(NC(=O)OC3CCCC3)cc12`: the Potency result was “inactive”.

Consider `O=C(/C=C/c1ccccc1)OCCCc1ccccc1`, for which the Potency result is “inactive”.

On to `CCN(CC)CCOc1ccccc1C(=O)CCc1ccccc1`, for which the Potency entry was “inactive”.

In the case of `COC(=O)CC#N`, the Potency entry was “inactive”.

For `Cc1scc2c1N(C(=O)CN1CCN(C)CC1)c1ccccc1NC2=O`, the Potency result was “inactive”.

Regarding `CC(C)C(=O)OCC(C)(C)C(O)C(C)C` (stereo not drawn), the Potency entry is “inactive”.

In the case of `C[C@H](O)C(=O)Nc1c(I)c(C(=O)NC(CO)CO)c(I)c(C(=O)NC(CO)CO)c1I`, the Potency entry is “inactive”.

In the case of `CCCN(CCC)CCc1cccc2c1CC(=O)N2`, the Potency result is “inactive”.
